Laboratory results reported in PubChem BioAssay (EPA / NIEHS).
Records with an inconclusive call do not appear. Calls of active or inactive are those of the source. The calls were made as follows, unless noted: active = hit-call score of the fitted dose curve at least 0.9, where 1 is the maximum; inactive = score below 0.9.

Key:
[1] = biological target: Nuclear respiratory factor 1 (Homo sapiens) (UniProt Q16656); test: ATG_NRF1_CIS: Attagene CIS-FACTORIAL HepG2 Assay for human Nuclear Respiratory Factor 1 (NRF1) Orphan Gene (AID 2282987); conditions: HepG2 NRF1 cis-element reporter, Attagene multiplex; actives raise or lower the signal
Chain of Nuclear respiratory factor 1 (Homo sapiens) (Q16656 whole entry, looked up): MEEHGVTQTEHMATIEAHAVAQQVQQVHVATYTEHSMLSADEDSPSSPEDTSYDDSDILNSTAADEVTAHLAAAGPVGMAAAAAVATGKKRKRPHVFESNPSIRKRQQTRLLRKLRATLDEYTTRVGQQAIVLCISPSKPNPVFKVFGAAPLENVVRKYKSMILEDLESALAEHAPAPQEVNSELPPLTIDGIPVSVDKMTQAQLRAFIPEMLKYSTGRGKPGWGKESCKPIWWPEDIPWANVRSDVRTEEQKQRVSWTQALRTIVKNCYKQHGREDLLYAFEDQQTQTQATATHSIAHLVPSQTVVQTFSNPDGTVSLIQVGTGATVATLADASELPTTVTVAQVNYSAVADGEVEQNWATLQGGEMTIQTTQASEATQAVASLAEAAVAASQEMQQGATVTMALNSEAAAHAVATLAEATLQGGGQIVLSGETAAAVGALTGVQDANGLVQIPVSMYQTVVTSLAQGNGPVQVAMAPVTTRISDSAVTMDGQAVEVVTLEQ
Outline: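 Reporter mRNA induction or loss in HepG2 cells after 24 h dosing; cis-regulated reporter constructs report endogenous transcription-factor activity. Quantified by RT-PCR/capillary electrophoresis fluorescence, DMSO-referenced.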

[2] = ATG_NFI_CIS: Attagene CIS-FACTORIAL HepG2 Assay for human Nuclear Factor I (NFI) (AID 2282989); conditions: HepG2 cis-regulatory reporter, NFI response element transcription; actives raise or lower the signal
Outline: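 Read-out: reporter mRNA via RT-PCR plus capillary electrophoresis with fluorescence detection. Transiently transfected HepG2 (endogenous TF activity on cis promoters), 24 h compound exposure; gain or loss of signal fitted against DMSO.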

[3] = biological target: Myc proto-oncogene protein (Homo sapiens) (UniProt P01106); test: ATG_Myc_CIS: Attagene CIS-FACTORIAL HepG2 Assay for human Myelocytomatosis (Myc) Proto-Oncogene Transcription Factor (AID 2282990); conditions: HepG2, Attagene cis-reporter transcription factor activity; actives raise or lower the signal
Chain of Myc proto-oncogene protein (Homo sapiens) (P01106 whole entry, looked up): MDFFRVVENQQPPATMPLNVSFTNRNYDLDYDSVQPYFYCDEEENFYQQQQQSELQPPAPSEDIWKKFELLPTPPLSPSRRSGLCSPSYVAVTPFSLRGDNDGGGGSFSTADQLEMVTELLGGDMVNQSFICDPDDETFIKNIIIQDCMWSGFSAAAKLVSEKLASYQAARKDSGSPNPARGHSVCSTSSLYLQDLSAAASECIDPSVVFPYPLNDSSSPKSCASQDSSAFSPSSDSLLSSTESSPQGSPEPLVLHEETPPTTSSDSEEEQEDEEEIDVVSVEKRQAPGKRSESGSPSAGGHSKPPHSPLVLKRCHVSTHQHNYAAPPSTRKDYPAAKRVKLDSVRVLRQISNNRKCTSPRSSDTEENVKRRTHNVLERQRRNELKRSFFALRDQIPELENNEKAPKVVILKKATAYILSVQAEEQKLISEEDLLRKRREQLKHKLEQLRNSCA
Outline: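 Transiently transfected HepG2 cells bearing cis-promoter reporter units for endogenous transcription factors; 24 h exposure. Reporter mRNA measured by RT-PCR, 6-FAM primer extension, HpaI cut and capillary electrophoresis; bidirectional fit relative to DMSO.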

[4] = ATG_NF_kB_CIS: Attagene CIS-FACTORIAL HepG2 Assay for human Nuclear Factor Kappa B (NF-kB) (AID 2282991); conditions: HepG2 Attagene cis-factorial NF-kB reporter mRNA; actives raise or lower the signal
Outline: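 DMSO served as negative control and baseline for bidirectional curve fitting. Transiently transfected HepG2 cells were dosed for 24 h, then reporter transcripts were measured by RT-PCR with capillary electrophoresis detection.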

[5] = ATG_NRF2_ARE_CIS: Attagene CIS-FACTORIAL HepG2 Assay for human Nuclear Factor Erythroid 2 Related Factor 2 (NFR2) response to Antioxidant Response Elements (ARE) (AID 2282992); conditions: HepG2 Attagene ARE/NRF2 reporter, transcription factor activity; actives raise or lower the signal;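 as to AC50: reporter mRNA level measured by RT-PCR and capillary electrophoresis fluorescence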
Outline: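 Multiplexed reporter mRNA profiling in HepG2 after a 24 h chemical exposure. Curves fitted in both directions relative to DMSO negative control.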

[6] = ATG_Oct_MLP_CIS: Attagene CIS-FACTORIAL HepG2 Assay for human Octamer-Binding Transcription Factor (Oct) (AID 2282993); conditions: HepG2 Attagene cis-factorial Oct reporter, mRNA; actives raise or lower the signal
Outline: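 Read-out: reporter mRNA via RT-PCR plus capillary electrophoresis of 6-FAM-labelled fragments. Transiently transfected HepG2, 24 h exposure, endogenous TF activity on cis elements. Gain or loss of signal fitted relative to DMSO.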

[7] = biological target: Cellular tumor antigen p53 (Homo sapiens) (UniProt P04637); test: ATG_p53_CIS: Attagene CIS-FACTORIAL HepG2 Assay for human p53 Transcription Factor (AID 2282994); conditions: HepG2 p53 cis-element reporter, Attagene mRNA; actives raise or lower the signal
Chain of Cellular tumor antigen p53 (Homo sapiens) (P04637 whole entry, looked up): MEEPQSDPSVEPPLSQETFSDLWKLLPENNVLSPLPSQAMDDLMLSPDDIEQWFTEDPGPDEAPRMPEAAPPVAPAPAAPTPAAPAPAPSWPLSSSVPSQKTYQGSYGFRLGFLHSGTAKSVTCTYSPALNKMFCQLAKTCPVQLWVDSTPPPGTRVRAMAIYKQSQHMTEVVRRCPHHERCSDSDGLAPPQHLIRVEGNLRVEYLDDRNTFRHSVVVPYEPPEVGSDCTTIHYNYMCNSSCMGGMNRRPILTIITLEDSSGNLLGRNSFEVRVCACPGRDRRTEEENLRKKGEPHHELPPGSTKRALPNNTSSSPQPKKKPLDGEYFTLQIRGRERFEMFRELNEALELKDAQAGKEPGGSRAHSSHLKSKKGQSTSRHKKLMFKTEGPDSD
Outline: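 Multiplexed reporter mRNA assay in human HepG2 liver cells; cis-regulated units report endogenous factor activity. Values come from bidirectional curve fitting against DMSO negative control after 24 h treatment.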

[8] = BSK_3C_uPAR: BioMAP Diversity Plus: 3C Assay for Urokinase-type plasminogen activator receptor (uPAR) Biomarker Activity (AID 2282998); conditions: BioMAP 3C HUVEC, uPAR biomarker ELISA; actives raise or lower the signal
Outline: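 HUVEC primary cells; 24 h post-dose; uPAR by ELISA; gain or loss of signal fitted bidirectionally vs DMSO baseline.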

[9] = BSK_3C_VCAM1: BioMAP Diversity Plus: 3C Assay for Vascular cell adhesion molecule 1 (VCAM1) Biomarker Activity (AID 2282999); conditions: BioMAP 3C HUVEC, VCAM1 ELISA, cytokine-stimulated; actives raise or lower the signal
Outline: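 Human umbilical vein endothelial cells (3C system), biomarker read by ELISA 24 h after dosing; bidirectional fit against DMSO baseline. Cytotoxicity tracked by SRB total-protein staining in parallel cultures at biomarker time.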

[10] = BSK_4H_Eotaxin3: BioMAP Diversity Plus: 4H Assay for Eotaxin 3 Biomarker Activity (AID 2283000); conditions: primary human endothelial cells (HUVEC); actives raise or lower the signal
Outline: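 Eotaxin-3 (CCL26) levels were measured by ELISA in HUVEC primary cultures 24 h post-dosing. Gain or loss of signal was fitted in both directions, with DMSO serving as baseline and negative control.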

[11] = biological target: human Peroxisome Proliferator-activated Receptor alpha (PPARa), PPARA (gene 5465) (UniProt Q07869); test: ATG_PPARa_TRANS: Attagene TRANS-FACTORIAL HepG2 Assay for human Peroxisome Proliferator-activated Receptor alpha (PPARa) (AID 2283001; active = hit-call score of the fitted dose curve at least 0.9, where 1 is the maximum)
Chain of human Peroxisome Proliferator-activated Receptor alpha (PPARa), PPARA (gene 5465) (Q07869 whole entry, looked up, the tested form may be a part): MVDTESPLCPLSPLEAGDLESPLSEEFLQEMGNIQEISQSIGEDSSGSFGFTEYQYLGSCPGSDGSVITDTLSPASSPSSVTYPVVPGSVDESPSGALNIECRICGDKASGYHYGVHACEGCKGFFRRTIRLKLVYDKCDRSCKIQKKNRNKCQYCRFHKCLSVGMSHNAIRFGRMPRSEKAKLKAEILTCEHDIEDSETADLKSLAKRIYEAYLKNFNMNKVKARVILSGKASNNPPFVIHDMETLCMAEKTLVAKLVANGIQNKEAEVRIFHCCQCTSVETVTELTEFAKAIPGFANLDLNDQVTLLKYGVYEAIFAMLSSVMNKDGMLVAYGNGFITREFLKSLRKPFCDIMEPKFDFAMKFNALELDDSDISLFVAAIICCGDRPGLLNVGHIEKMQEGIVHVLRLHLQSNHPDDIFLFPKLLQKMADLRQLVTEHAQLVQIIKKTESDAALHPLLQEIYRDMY
Outline: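 Measures transcriptional activity of an exogenous chimeric PPARa-Gal4 protein in transiently transfected HepG2 cells after 24 h dosing. Reporter mRNA quantified via RT-PCR and capillary electrophoresis; DMSO served as negative control.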

[12] = read-out: Intercellular Adhesion Molecule 1 (ICAM1), ICAM1 (gene 3383); test: BSK_3C_ICAM1: BioMAP Diversity Plus: 3C Assay for Intercellular Adhesion Molecule 1 (ICAM1) Biomarker Activity (AID 2283003); conditions: primary human endothelial cells (HUVEC); actives raise or lower the signal
Outline: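 Human vascular endothelial primary cells, 3C conditions, 24 h treatment. ICAM-1 by ELISA.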

[13] = biological target: human Retinoic Acid Receptor beta (RARb), RARB (gene 5915) (UniProt P10826); test: ATG_RARb_TRANS: Attagene TRANS-FACTORIAL HepG2 Assay for human Retinoic Acid Receptor beta (AID 2283004; active = hit-call score of the fitted dose curve at least 0.9, where 1 is the maximum)
Chain of human Retinoic Acid Receptor beta (RARb), RARB (gene 5915) (P10826 whole entry, looked up, the tested form may be a part): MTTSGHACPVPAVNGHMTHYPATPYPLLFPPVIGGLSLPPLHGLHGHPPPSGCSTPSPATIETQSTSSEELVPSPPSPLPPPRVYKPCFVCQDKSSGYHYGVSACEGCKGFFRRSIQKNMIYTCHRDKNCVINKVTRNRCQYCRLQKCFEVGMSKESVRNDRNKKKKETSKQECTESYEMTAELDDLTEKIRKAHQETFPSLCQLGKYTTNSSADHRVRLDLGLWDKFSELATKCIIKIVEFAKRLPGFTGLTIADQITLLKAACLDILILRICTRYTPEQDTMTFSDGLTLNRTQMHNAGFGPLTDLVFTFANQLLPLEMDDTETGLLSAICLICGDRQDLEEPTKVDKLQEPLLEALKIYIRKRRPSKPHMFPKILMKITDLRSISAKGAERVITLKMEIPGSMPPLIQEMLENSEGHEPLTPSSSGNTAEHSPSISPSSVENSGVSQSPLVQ
Outline: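 HepG2 cells were transiently transfected with GAL4-UAS reporter units that report activity of exogenous chimeric NR-Gal4 proteins, then exposed to compound for 24 h. Reporter mRNA was quantified by RT-PCR with capillary electrophoresis fluorescence, as gain of signal over DMSO.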

[14] = biological target: Retinoic acid receptor alpha (Homo sapiens) (UniProt P10276); test: ATG_RARa_TRANS: Attagene TRANS-FACTORIAL HepG2 Assay for human Retinoic Acid Receptor alpha (RARa) (AID 2283005; active = hit-call score of the fitted dose curve at least 0.9, where 1 is the maximum)
Chain of Retinoic acid receptor alpha (Homo sapiens) (P10276 whole entry, looked up, the tested form may be a part): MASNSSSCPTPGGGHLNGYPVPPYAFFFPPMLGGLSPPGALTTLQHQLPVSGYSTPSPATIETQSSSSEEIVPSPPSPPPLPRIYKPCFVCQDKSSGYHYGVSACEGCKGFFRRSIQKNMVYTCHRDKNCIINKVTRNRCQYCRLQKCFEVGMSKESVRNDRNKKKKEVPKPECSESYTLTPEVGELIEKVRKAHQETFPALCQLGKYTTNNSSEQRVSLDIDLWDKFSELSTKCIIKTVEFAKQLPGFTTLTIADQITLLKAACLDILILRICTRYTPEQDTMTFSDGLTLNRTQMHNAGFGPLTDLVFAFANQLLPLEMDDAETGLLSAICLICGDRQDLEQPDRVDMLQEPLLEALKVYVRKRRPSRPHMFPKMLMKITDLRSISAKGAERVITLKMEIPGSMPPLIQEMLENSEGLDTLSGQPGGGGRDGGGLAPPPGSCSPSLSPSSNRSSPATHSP
Outline: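 HepG2 transiently transfected with multiplex GAL4-UAS reporter units including a human RARa–GAL4 chimera; 24 h compound exposure. Reporter mRNA quantified by RT-PCR, 6-FAM labeling and capillary electrophoresis; gain of signal versus DMSO.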

[15] = biological target: Nuclear receptor subfamily 1 group I member 2 (Homo sapiens) (UniProt O75469); test: ATG_PXR_TRANS: Attagene TRANS-FACTORIAL HepG2 Assay for human Pregnane X Receptor (PXR) (AID 2283008; active = hit-call score of the fitted dose curve at least 0.9, where 1 is the maximum)
Chain of Nuclear receptor subfamily 1 group I member 2 (Homo sapiens) (O75469 whole entry, looked up, the tested form may be a part): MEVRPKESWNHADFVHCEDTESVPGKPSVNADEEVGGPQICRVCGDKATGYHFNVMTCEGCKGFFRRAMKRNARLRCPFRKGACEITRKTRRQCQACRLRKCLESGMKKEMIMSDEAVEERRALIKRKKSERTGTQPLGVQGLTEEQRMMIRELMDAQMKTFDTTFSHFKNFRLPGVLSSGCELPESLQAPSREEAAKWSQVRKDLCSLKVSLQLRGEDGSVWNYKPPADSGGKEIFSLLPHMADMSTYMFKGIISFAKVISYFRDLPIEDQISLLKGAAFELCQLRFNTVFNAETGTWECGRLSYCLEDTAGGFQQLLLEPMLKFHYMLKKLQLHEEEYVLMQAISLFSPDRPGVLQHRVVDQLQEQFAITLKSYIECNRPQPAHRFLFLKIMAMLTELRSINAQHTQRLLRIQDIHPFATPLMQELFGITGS
Outline: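 Measures mRNA induction of a GAL4-UAS-driven reporter in human HepG2 cells transiently expressing PXR fused to Gal4, following 24 h treatment. DMSO served as negative control and baseline.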

[16] = biological target: human Peroxisome Proliferator-activated Receptor delta (PPARd), PPARD (gene 5467) (UniProt Q03181); test: ATG_PPARd_TRANS: Attagene TRANS-FACTORIAL HepG2 Assay for human Peroxisome Proliferator-activated Receptor delta (PPARd) (AID 2283002; active = hit-call score of the fitted dose curve at least 0.9, where 1 is the maximum)
Chain of human Peroxisome Proliferator-activated Receptor delta (PPARd), PPARD (gene 5467) (Q03181 whole entry, looked up, the tested form may be a part): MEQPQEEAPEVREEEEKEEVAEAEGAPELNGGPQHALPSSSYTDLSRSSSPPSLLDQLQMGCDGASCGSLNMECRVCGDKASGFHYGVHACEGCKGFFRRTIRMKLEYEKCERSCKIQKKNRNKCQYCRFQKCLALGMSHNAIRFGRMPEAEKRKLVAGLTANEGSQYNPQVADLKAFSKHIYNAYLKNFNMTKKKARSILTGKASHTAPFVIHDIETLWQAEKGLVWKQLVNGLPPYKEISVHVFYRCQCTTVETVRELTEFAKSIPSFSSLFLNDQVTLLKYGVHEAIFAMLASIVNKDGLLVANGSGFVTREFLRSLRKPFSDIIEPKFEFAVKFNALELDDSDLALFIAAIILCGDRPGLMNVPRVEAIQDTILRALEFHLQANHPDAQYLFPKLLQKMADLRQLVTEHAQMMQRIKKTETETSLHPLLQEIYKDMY
Outline: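 HepG2 cells transiently transfected with GAL4-UAS multiplexed reporter units driven by exogenous chimeric NR-GAL4 proteins; 24 h compound exposure. Reporter mRNA measured by RT-PCR, 6-FAM primer extension, HpaI digestion and capillary electrophoresis; gain of signal fitted relative to DMSO.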

[17] = biological target: Peroxisome proliferator-activated receptor gamma (Homo sapiens) (UniProt P37231); test: ATG_PPARg_TRANS: Attagene TRANS-FACTORIAL HepG2 Assay for human Peroxisome Proliferator-activated Receptor-gamma (PPARg) (AID 2283007; active = hit-call score of the fitted dose curve at least 0.9, where 1 is the maximum)
Chain of Peroxisome proliferator-activated receptor gamma (Homo sapiens) (P37231 whole entry, looked up, the tested form may be a part): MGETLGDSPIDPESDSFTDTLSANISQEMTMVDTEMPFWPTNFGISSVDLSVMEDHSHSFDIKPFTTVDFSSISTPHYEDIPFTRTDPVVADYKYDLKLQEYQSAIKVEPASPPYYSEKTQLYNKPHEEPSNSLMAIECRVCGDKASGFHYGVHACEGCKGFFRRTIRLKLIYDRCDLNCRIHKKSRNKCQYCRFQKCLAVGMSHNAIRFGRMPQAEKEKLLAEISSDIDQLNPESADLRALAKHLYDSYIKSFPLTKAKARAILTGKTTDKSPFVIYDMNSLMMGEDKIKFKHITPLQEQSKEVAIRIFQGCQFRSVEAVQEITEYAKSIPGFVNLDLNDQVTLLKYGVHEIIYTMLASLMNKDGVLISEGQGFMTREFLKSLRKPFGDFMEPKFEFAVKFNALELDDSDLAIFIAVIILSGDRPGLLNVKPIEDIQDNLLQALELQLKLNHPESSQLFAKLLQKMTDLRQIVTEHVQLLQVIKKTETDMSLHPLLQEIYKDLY
Outline: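 Chimeric NR-Gal4 transactivation is measured in transiently transfected HepG2 cells by reporter mRNA induction at 24 h. Detection uses RT-PCR with fluorescent labelling and capillary electrophoresis; DMSO defines baseline.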

[18] = BSK_3C_TissueFactor: BioMAP Diversity Plus: 3C Assay for Tissue Factor Biomarker Activity (AID 2282997); conditions: BioMAP 3C HUVEC, tissue factor biomarker readout; actives raise or lower the signal
Outline: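 HUVEC were treated 24 h, then surface tissue factor measured by ELISA and fitted bidirectionally against DMSO. Parallel SRB total-protein staining assessed overt cytotoxicity at the same time point.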

[19] = biological target: human Retinoic Acid Receptor gamma (RARg), RARG (gene 5916) (UniProt P13631); test: ATG_RARg_TRANS: Attagene TRANS-FACTORIAL HepG2 Assay for human Retinoic Acid Receptor gamma (RARg) (AID 2283009; active = hit-call score of the fitted dose curve at least 0.9, where 1 is the maximum)
Chain of human Retinoic Acid Receptor gamma (RARg), RARG (gene 5916) (P13631 whole entry, looked up, the tested form may be a part): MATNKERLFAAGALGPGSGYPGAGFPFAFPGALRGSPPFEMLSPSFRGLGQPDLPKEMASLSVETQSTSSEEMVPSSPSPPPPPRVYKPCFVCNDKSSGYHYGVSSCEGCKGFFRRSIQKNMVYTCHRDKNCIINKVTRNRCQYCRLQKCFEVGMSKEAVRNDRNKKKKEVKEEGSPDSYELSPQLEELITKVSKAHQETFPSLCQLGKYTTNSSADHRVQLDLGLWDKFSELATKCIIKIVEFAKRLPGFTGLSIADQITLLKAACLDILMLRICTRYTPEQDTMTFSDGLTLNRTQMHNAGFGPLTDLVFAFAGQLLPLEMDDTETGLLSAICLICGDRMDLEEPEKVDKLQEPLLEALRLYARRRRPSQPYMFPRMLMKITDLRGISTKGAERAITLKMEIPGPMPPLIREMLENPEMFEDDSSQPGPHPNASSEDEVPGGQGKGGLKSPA
Outline: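 HepG2, RARg-GAL4 TRANS system, 24 h exposure; reporter mRNA by RT-PCR + CE fluorescence; increase over DMSO.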

[20] = BSK_3C_Proliferation: Cell Proliferation Assessment in the BioMAP Diversity Plus: 3C Assay (AID 2283006); conditions: primary human endothelial cells (HUVEC)
Outline: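 Proliferation of human vascular endothelial primary cells after 48 h dosing, quantified as SRB-stained protein at 560 nm relative to DMSO.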

Measured: AC50

CN(C)C(=O)Nc1cccc(C(F)(F)F)c1
not listed: [16] | [17] | [18] | [19] | [20]
inactive: all other assays above

CSC1=N[C@@](C)(c2ccccc2)C(=O)N1Nc1ccccc1
active: [5] 4.24 µM | [6] 10.7 µM | [8] 7.46 µM | [10] 25.3 µM
inactive: [1] | [2] | [3] | [7] | [9] | [16] | [12] | [17] | [15]

CCOC(=O)COc1cc(-c2nn(C)c(OC(F)F)c2Cl)c(F)cc1Cl
active: [15] 29.6 µM
not listed: [20]
inactive: all other assays above

CC(C)N(C(=O)SCC(Cl)=C(Cl)Cl)C(C)C
active: [5] 13.5 µM | [6] 24.7 µM | [18] 32.9 µM | [8] 32.2 µM | [9] 35.5 µM | [10] 32 µM | [12] 30.9 µM
not listed: [17] | [20]
inactive: all other assays above

CSc1nnc(C(C)(C)C)c(=O)n1N
not listed: [11] | [15] | [16] | [17] | [18] | [20]
inactive: all other assays above

CC[C@H](C)[C@H]1O[C@]2(C=C[C@@H]1C)C[C@@H]1C[C@@H](C/C=C(\C)[C@@H](O[C@H]3C[C@H](OC)[C@@H](O[C@H]4C[C@H](OC)[C@@H](NC)[C@H](C)O4)[C@H](C)O3)[C@@H](C)/C=C/C=C3\CO[C@@H]4[C@H](O)C(C)=C[C@@H](C(=O)O1)[C@]34O)O2
active: [8] 1.93 µM | [9] 6.56 µM | [10] 5.75 µM | [12] 9.48 µM
inactive: [1] | [3] | [5] | [6] | [7] | [11] | [17]

C[N+]1(C)CCCCC1
not listed: [2] | [11] | [16] | [18]
inactive: all other assays above

Cc1nn(-c2cc(NS(C)(=O)=O)c(Cl)cc2Cl)c(=O)n1C(F)F
active: [15] 28.9 µM
not listed: [2] | [4] | [13] | [14] | [17] | [19] | [20]
inactive: all other assays above

CCOC(=O)CC(SP(=O)(OC)OC)C(=O)OCC (centres undefined)
active: [5] 21.9 µM | [17] 28.7 µM
not listed: [2] | [14] | [15] | [20]
inactive: all other assays above

CCC(=O)Nc1ccc(Cl)c(Cl)c1
active: [5] 30.7 µM
not listed: [2] | [4] | [16] | [19] | [20]
inactive: all other assays above

CCOP(=S)(OCC)OC(Cl)C(Cl)(Cl)Cl (centres undefined)
active: [4] 26.4 µM | [5] 50 µM | [6] 29.2 µM | [9] 14.6 µM
not listed: [2] | [11] | [17] | [20]
inactive: all other assays above

C[Si](Cn1cncn1)(c1ccc(F)cc1)c1ccc(F)cc1
inactive: [3] | [7] | [8] | [9] | [10] | [11] | [16] | [12] | [15]
active: [1] 73.7 µM | [5] 11.8 µM | [6] 39.1 µM | [17] 48.5 µM

CNC(=O)ON=C(SC)C(=O)N(C)C
active: [5] 24.9 µM | [6] 18.9 µM
not listed: [2] | [13] | [14] | [15] | [17] | [18] | [19]
inactive: all other assays above

CN1COCN(Cc2cnc(Cl)s2)C1=N[N+](=O)[O-]
not listed: [2] | [14] | [15] | [16] | [17] | [18]
inactive: all other assays above

CCCOc1nn(C(=O)NS(=O)(=O)c2ccccc2C(=O)OC)c(=O)n1C
active: [8] 0.0593 µM | [9] 1.09 µM
not listed: [2] | [11] | [13] | [14] | [16] | [18]
inactive: all other assays above

CCOP(=S)(OCC)Oc1cc(C)nc(C(C)C)n1
active: [5] 15.9 µM
not listed: [2] | [11] | [13] | [14] | [17] | [19]
inactive: all other assays above
